Assay results reported in PubChem BioAssay AID1220 (Sanford-Burnham Center for Chemical Genomics, 2008).
About 1,300 (0.68%) of roughly 190,000 compounds were called active. Cut-off read from the data, not from the text of the source: active = inhibition above about 50%; inactive = the rest. The list comes from a sample in which actives are over-represented; it also holds similar structures and randomly drawn compounds.

These compounds were tested against Mannose-6-phosphate isomerase (Homo sapiens) (UniProt P34949) (assay: MPI inhibition at elevated mannose 6-phosphate – biochemical, fluorescence intensity, high mannose 6-phosphate, primary screen (AID 1220)). Conditions: recombinant PMI enzyme, coupled fluorescence intensity; at 20 µM; hits give high values.
Chain of Mannose-6-phosphate isomerase (Homo sapiens) (P34949 whole entry, looked up): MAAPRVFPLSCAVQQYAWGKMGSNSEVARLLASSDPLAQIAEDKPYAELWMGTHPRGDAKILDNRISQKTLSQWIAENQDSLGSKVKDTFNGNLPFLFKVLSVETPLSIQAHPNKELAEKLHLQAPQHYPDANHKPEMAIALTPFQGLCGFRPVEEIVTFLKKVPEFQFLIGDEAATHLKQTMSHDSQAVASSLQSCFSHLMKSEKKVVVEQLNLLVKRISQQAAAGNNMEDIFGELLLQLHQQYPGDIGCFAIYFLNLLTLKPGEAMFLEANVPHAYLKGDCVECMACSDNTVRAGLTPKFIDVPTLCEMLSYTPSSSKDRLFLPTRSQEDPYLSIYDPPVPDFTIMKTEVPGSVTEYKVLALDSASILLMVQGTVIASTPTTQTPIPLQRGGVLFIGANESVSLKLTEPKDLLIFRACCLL

| Structure (SMILES) | inhibition |
| --- | --- |
| Nc1ccc2oc(C3CCCCC3)nc2c1 | 64% (active) |
| Cc1ccc(NC(=O)c2cc3c(s2)CCC3)cc1S(=O)(=O)N1CCOCC1 | 8.8% (inactive) |
| CCCC(=O)OCCNc1cc(Sc2nc3ccccc3[nH]2)c2nonc2c1[N+](=O)[O-] | 33% (inactive) |
| CCN(C(=O)COc1ccccc1[N+](=O)[O-])C1CCS(=O)(=O)C1 (stereo not given) | -4% (inactive) |
| Cc1ccc(NC2c3ncccc3C(=O)N2c2ccccc2C)cc1C (stereo not given) | -17.7% (inactive) |
| CC(C)N1CCN(c2ccncc2S(=O)(=O)N2CCOCC2)CC1 | -5.7% (inactive) |
| N#Cc1c(NCCN)nc(NCc2ccccc2)c2c1CCN(Cc1ccccc1)C2 | 52.6% (active) |
| Cc1c(N=Cc2ccc(O)c(Br)c2)cccc1[N+](=O)[O-] | 12.1% (inactive) |
| C/C(=C\C=C(C#N)C#N)c1cc(C#N)c(N)o1 | 70.9% (active) |
| O=C(O)/C(=C\c1ccc(Cl)c([N+](=O)[O-])c1)c1ccc(S(=O)(=O)N2CCCCC2)s1 | 57% (active) |
| CC1(C)OC(C)(C)/C(=C/Nc2ccccc2)C1=O | 0.4% (inactive) |
| CC(C)N(C(=O)Cn1cc(SCC(N)=O)c2ccccc21)C(C)C | -4.4% (inactive) |
| Cc1cc(Cl)ccc1Oc1ccc(C(N)=O)cc1[N+](=O)[O-] | 5.8% (inactive) |
| CCOc1cc([C@@H]2C[C@H]3CN(c4ccccc4)C(=O)[C@]34CCCN24)ccc1OC | 57.1% (active) |
| CC(C)c1ccc(OCC(=O)NCCO)cc1 | 55.1% (active) |
| CCN(CC)c1cc(NCCO)c([N+](=O)[O-])c2nonc12 | 57.4% (active) |
| Cc1ccc(OCCn2c(Br)nc3c2c(=O)n(C)c(=O)n3C)cc1 | 52.7% (active) |
| CC1N(C)c2cccc3cccc(c23)N1C | 62.9% (active) |
| c1ccc(Nc2cccc(Nc3ccccc3)c2)cc1 | 29.3% (inactive) |
| N#CC1=C(N)OC2=C(C(=O)CCC2)C1c1ccsc1 (stereo not given) | -1.2% (inactive) |
| O=c1[nH]c2cc3c(cc2cc1C(c1nnnn1C1CCCC1)N1CCCc2ccccc21)OCCO3 (stereo not given) | 27.2% (inactive) |
| CC(=O)c1cccc(NC(=O)CCS(=O)(=O)c2cccc3nsnc23)c1 | -33.5% (inactive) |
| NC(=O)C1CCN(C(=O)CSc2nc3ccccc3[nH]2)CC1 | 2.1% (inactive) |
| COC(=O)CP(=O)(c1ccccc1)c1ccccc1 | -5.8% (inactive) |

| Structure (SMILES) | inhibition |
| --- | --- |
| O=[N+]([O-])c1cc(Cc2ccccc2)cc(C=Nc2ccc(N3CCOCC3)cc2)c1O | 38.7% (inactive) |
| COc1cc(OC)cc(C(=O)N2CCCc3ccccc32)c1 | 12.7% (inactive) |
| CC(C)CNC(=O)COC(=O)c1cc(S(=O)(=O)N(C)C)ccc1N1CCCC1 | 4.7% (inactive) |
| S=C(Nc1ccc2c(c1)OCO2)Nc1ccc2c(c1)OCO2 | 62.3% (active) |
| O=C(O)c1cc(NCc2c(F)cccc2Cl)ccc1N1CCOCC1 | 2.7% (inactive) |
| CCOC(=O)c1nn(-c2ccccc2)c(C(=O)OCC)c1N | 10.9% (inactive) |
| CCCN1CCC(NC(=S)Nc2ccc(OC)c(OC)c2)CC1 | -3% (inactive) |
| CN(C)S(=O)(=O)c1ccc(Cl)c(NC(=O)CSc2nc3ccccc3c(=O)n2CCCN2CCOCC2)c1 | 4.7% (inactive) |
| CCOC(=O)CSc1nc2c(c(=O)[nH]c(=O)n2C)n1CCc1ccccc1 | 8.8% (inactive) |
| CCOc1cc(C)cc2oc(=O)cc(-c3ccccc3)c12 | 6.3% (inactive) |
| O=C(Cn1cnc2ccccc2c1=O)Nc1ccc2c(c1)OCO2 | 1% (inactive) |
| C=CCn1c(SCC(=O)c2ccc(NS(=O)(=O)c3ccccc3)cc2)nnc1-c1cccs1 | -16% (inactive) |
| CCOC(=O)C(Cc1c(F)cccc1Cl)c1ccnc2nc(N)nn12 (stereo not given) | 64.8% (active) |
| COc1cc([N+](=O)[O-])cc2cc(C(=O)NC(C)(C)C)c(=O)oc12 | 15.7% (inactive) |
| Cc1ccc(Nc2nc(Nc3ccc(C)cc3)nc(SC3=NCCS3)n2)cc1 | 8.1% (inactive) |
| CN(/N=C/c1ccc([N+](=O)[O-])o1)c1ccccc1 | -3.1% (inactive) |
| CCN(CC)c1ccc(/C=N/N=C(c2ccccc2)c2ccccc2)c(O)c1 | 4.8% (inactive) |
| CCc1ccc(S(=O)(=O)/N=C2\C=CC(=O)c3ccccc32)cc1 | 50.7% (active) |
| Cc1ccc2nsnc2c1NS(=O)(=O)c1c(C)ccc2nsnc12 | 30.6% (inactive) |
| CCOc1cc(CNCc2ccncc2)cc(Br)c1OCc1ccc(F)cc1 | 5.1% (inactive) |
| Cc1nnc(N/N=C/c2c(Cl)cccc2Cl)n1N | 32.3% (inactive) |
| CCOC(=O)Nc1ccc(Oc2ccccc2)cc1 | 4.8% (inactive) |
| COP(=O)(OC)c1nc(-c2ccccc2)oc1N1CCOCC1 | -10.4% (inactive) |
| Cc1ccc(CN(c2ccc(C(=O)N3CCCC3)cc2)S(C)(=O)=O)cc1 | -1.2% (inactive) |

| Structure (SMILES) | inhibition |
| --- | --- |
| O=C(CCNC(=O)Cn1ccc2ccccc2c1=O)NCCCN1CCN(c2ccccc2F)CC1 | 54.6% (active) |
| COc1ccccc1NC1=C(N2CCCCC2)C(=O)c2ccccc2C1=O | 2.6% (inactive) |
| CC12CN3CC(C)(CN(C1)C3c1ccc3ccccc3c1O)C2=O (stereo not given) | 53.1% (active) |
| CC1CCC2C(=O)N(c3ccc(C(=O)Oc4cccc5cccnc45)cc3)C(=O)C2C1 (stereo not given) | 48.7% (inactive) |
| O=[N+]([O-])c1ccc(/C=N/N=C/c2ccc([N+](=O)[O-])o2)o1 | 24.5% (inactive) |
| O=C(CN1CCC(C(O)(c2ccccc2)c2ccccc2)CC1)Nc1ccccc1 | -1.7% (inactive) |
| O=c1[nH]c2cc3c(cc2cc1CN(Cc1nnnn1CC1CCCO1)C1CCCC1)OCO3 (stereo not given) | -6.2% (inactive) |
| Cc1ccc(NC(=S)Nc2ccc(S(=O)(=O)N3CCOCC3)cc2)cc1S(=O)(=O)N1CCOCC1 | -1.2% (inactive) |
| Cn1c(=O)c2c(nc(SCC(=O)Nc3ccccc3)n2C)n(C)c1=O | 6.1% (inactive) |
| Cc1noc(C)c1S(=O)(=O)Nc1ccc(C(=O)NCCc2ccccc2)cc1 | 3.4% (inactive) |
| CCOC(=O)c1cc2c(ccn2C)n1Cc1ccc(C#N)cc1 | 35.1% (inactive) |
| CCOC(=O)C1=C(CC)OC(N)=C(C#N)C1c1cccs1 (stereo not given) | 4.7% (inactive) |
| O=C(Oc1ccc(NC2=C(Cl)C(=O)c3ccccc3C2=O)cc1)c1ccc([N+](=O)[O-])cc1 | 32.9% (inactive) |
| O=C(COC(=O)c1cc(S(=O)(=O)N2CCOCC2)cs1)c1ccccc1 | 11.5% (inactive) |
| CC(=O)Nc1cc(OC(C)=O)c2nonc2c1OC(C)=O | 78.3% (active) |
| COc1ccc(S(=O)(=O)Nc2cc3c4c(oc3c3ccccc23)CC(C)(C)CC4=O)cc1 | 50.1% (active) |
| CC(C)C(=O)NC(c1ccco1)c1ccc2cccnc2c1O (stereo not given) | 37.8% (inactive) |
| CCc1ccc(S(=O)(=O)Nc2cc(SCC(=O)O)c(O)c3ccccc23)cc1 | 7.4% (inactive) |
| COc1ccc(CN2CCN(Cc3csc(C(C)=O)c3)CC2CCO)c(C)c1C (stereo not given) | -1.9% (inactive) |
| CNC(=O)c1[nH]cnc1C(=O)N[C@@H](Cc1ccccc1)C(=O)OC(C)(C)C | 2.7% (inactive) |
| Cc1c(Cl)cccc1Nc1nc(N)nc(CSCCO)n1 | -1.1% (inactive) |
| COc1cnc(-c2ccccn2)nc1Sc1cccc(Cl)c1 | 2.4% (inactive) |
| CC1CCN(CCOCCOc2ccc(Cl)cc2Br)CC1 | -7.9% (inactive) |
| Cc1ccc(/C=C/C2=NN(C)C(=O)CC2)cc1 | -3.3% (inactive) |

| Structure (SMILES) | inhibition |
| --- | --- |
| O=C(N/N=C\c1ccc([N+](=O)[O-])o1)C1COc2ccccc2O1 (stereo not given) | 21.3% (inactive) |
| CCc1c(C)c(C#N)c2nc3ccccc3n2c1NCc1ccco1 | -6.6% (inactive) |
| CCOc1ccc(N=Nc2c(=O)[nH]n3c(C)cc(C)nc23)cc1 | 18% (inactive) |
| Cn1ncc(N=Cc2c(O)ccc3ccccc23)c1C(=O)Nc1cccc(Cl)c1 | 64% (active) |
| CC(C)(C)c1ccc(O)c(N=Cc2cc(Br)ccc2O)c1 | 39.3% (inactive) |
| O=[N+]([O-])c1ccc(O)c(N=Cc2sc3ccccc3c2O)c1 | 25.4% (inactive) |
| Cc1cc(-c2[nH]nc3c2C(c2ccc(Cl)cc2)C(C#N)=C(N)O3)c(C)s1 (stereo not given) | 26.2% (inactive) |
| O=C(CCc1ccccc1)NNc1cc(N2CCCCC2)nc(N2CCCCC2)n1 | 53.4% (active) |
| CC(C)C(=O)NC(c1ccc([N+](=O)[O-])cc1)c1c(O)ccc2ccccc12 (stereo not given) | 59.5% (active) |
| O=C(O)COc1ccc(/C=N/NC(=O)C2CCCN2S(=O)(=O)c2ccc(Cl)cc2)cc1 (stereo not given) | -3.5% (inactive) |
| CC(=O)c1cccc(NC(=O)/C(=C\c2cccnc2)NC(=O)c2ccco2)c1 | -6.2% (inactive) |
| COc1ccc(S(=O)(=O)N2CCSC2c2ccc(OC)c(OC)c2)cc1 (stereo not given) | -17.1% (inactive) |
| Cc1cc([N+](=O)[O-])ccc1NCc1ccccc1[N+](=O)[O-] | 21.5% (inactive) |
| O=C(Oc1c(Cl)cc(Cl)c2cccnc12)c1cccs1 | 1.8% (inactive) |
| CCOC(=O)c1cc2cc(OC)ccc2[nH]1 | -9.7% (inactive) |
| Cc1ccc(S(=O)(=O)/N=C2\C(=O)c3ccccc3C([O-])=C2n2cc[n+](CCC(C)C)c2)cc1 | 50.4% (active) |
| COc1ccc(C2CC(=O)N3CN(c4ccccc4F)CSC3=C2C#N)cc1OC (stereo not given) | -0.4% (inactive) |
| Cc1cc(C)nc(-n2nc(C)cc2NC(=O)CN2CCCC(C)C2)n1 (stereo not given) | 4.4% (inactive) |
| Nc1nn2c(-c3ccccc3)cc(=O)[nH]c2c1N=Nc1ccc(Br)cc1 | 12.3% (inactive) |
| CCN1C(=O)C2(C(C#N)=C(N)Oc3c2c(C)nn3-c2ccccc2)c2ccccc21 (stereo not given) | 62.1% (active) |
| C=CCc1ccccc1OCCNCc1ccccc1 | 1% (inactive) |
| CCn1cc(C(=O)NC(=S)Nc2cccc(O)c2)cn1 | 0.6% (inactive) |
| CC(C)(C)N(NC(=O)OCc1ccccc1)C(=O)c1ccccc1 | 2.3% (inactive) |
